CHO-K1 Ca antag: counter-screen for M1 antagonists: effect in parental CHO-K1 cells; ATP-induced calcium, Fluo-8 fluorescence; inhibition, % at 3 µM; hit rate 0.6% among 360,000;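 active = inhibition above a per-plate cutoff, the plate's mean sample inhibition plus 3 SD, cut at about 24% in these data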
CHRM1 PAM: positive allosteric modulators of human M1 muscarinic receptor | CHO-K1 hM1, Fluo-8 calcium fluorescence, ACh EC20; 0% = ACh EC20, 100% = maximal ACh | activation, % at 3 µM | hit rate 0.088% among 360,000 | AID 588819; in the data active = activation above about 19%, passing the limit was not always enough
Target sequence (P11229 whole entry, looked up): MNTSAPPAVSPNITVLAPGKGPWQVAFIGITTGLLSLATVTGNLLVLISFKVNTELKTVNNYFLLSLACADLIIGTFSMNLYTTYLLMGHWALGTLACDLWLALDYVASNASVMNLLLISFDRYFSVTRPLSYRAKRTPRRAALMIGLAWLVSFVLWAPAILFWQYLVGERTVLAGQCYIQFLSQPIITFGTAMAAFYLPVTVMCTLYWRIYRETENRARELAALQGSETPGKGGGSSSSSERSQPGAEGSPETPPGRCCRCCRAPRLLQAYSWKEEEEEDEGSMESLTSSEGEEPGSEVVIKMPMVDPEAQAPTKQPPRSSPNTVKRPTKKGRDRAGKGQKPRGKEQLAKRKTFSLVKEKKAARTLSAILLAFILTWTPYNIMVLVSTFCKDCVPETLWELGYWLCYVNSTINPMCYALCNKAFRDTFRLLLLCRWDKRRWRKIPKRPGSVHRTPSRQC
M1 PAM parental: counter-screen for M1 PAMs: effect in parental CHO-K1 cells; ATP EC20, Fluo-8 calcium fluorescence; 0% at ATP EC20, 100% at ATP max; activation, % at 3 µM; hit rate 0.02% among 360,000; AID 602247;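 active = activation above the run cutoff, the mean activation of all test compounds plus 3 SD, cut at about 40% in these data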;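 note: peak over basal fluorescence ratio in a 140 s read after ATP addition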
M1 ag: agonists of human M1 muscarinic receptor; hit rate 0.33% among 360,000; AID 588814; P11229; activation, % at 3 µM; CHO-K1 hM1, Fluo-8 calcium fluorescence, agonist mode; 0% DMSO, 100% acetylcholine EC100;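 active = activation above the run's mean compound activation plus 3 SD, cut at about 16% in these data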;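 note: peak over basal fluorescence ratio within a 140 s kinetic read after compound addition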
CHO-K1 Ca ag: M1 agonist counterscreen hit in parental CHO-K1 cells. Fluo-8 calcium fluorescence; scaled to maximal ATP response, vehicle zero. activation, % at 3 µM. hit rate 0.48% among 360,000; in the data active = activation above about 15%;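 note: untransfected CHO-K1 host cells lacking M1 receptor as counterscreen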
CHRM1 antagonist: human CHRM1 antagonism. P11229. CHO-K1 hM1, Fluo-8 calcium fluorescence, ACh EC80 antagonist. inhibition, % at 3 µM. hit rate 1.3% among 360,000. AID 588852;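 active = percent inhibition above its own plate's cutoff, namely the mean of that plate's compound wells plus 3 SD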;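 note: peak over basal fluorescence ratio during 140 s after agonist addition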
Each line names hits and unclear results; the compound was inactive in the other large screens. Shown are actives, neighbours in structure and some others; about 2.3% of the full set was active somewhere.

COc1ccccc1C(CNc1ncnc2sc(C)c(C)c12)N(C)C (stereo not drawn)	CHRM1 antagonist 92
CCc1nc2c(OCc3ccc(F)c(F)c3)cccn2c1N(C)C(=O)c1cccs1	none
C[C@@H]1CN([C@H](C)CO)C(=O)c2cc(C#Cc3ccccc3F)cnc2O[C@@H]1CN(C)S(=O)(=O)c1ccccc1F	CHO-K1 Ca antag 24.8
CCN1CCN(CCNC(=O)c2ccc3c(c2)N(Cc2ccc(F)cc2)C(=O)/C(=C/c2ccccc2)S3)CC1	none
COC(=O)Cc1ccc(OC2(C)CCN(Cc3ccc(-c4ccccn4)cc3)C2)cc1 (stereo not drawn)	CHRM1 antagonist 59
N#CC1=C2SCN(Cc3ccccc3)CN2C(=O)CC1c1cccs1 (stereo not drawn)	CHO-K1 Ca antag 27
Cc1cc(C)c(NS(=O)(=O)c2ccc3c(c2)n(C)c(=O)n3C)c(C)c1	none
O=C(NCCc1ccccc1)c1cc(S(=O)(=O)N2CCCCC2)c[nH]1	none
Cc1cc(C)c2c(=O)n3c(nc2c1)C(CC(C)C)NC(=O)c1cccnc1-3 (stereo not drawn)	none
OC(c1cc(C(F)(F)F)nc2c(Cl)cc(Cl)cc12)C1CCCCN1 (stereo not drawn)	CHO-K1 Ca ag 17.7
CN(Cc1ccccc1)C(=O)[C@@H]1CCCN1C(=O)OC(C)(C)C	none (no result: CHRM1 PAM, M1 ag, CHRM1 antagonist)
COc1ccc(CCC(=O)OCC(=O)Nc2sccc2C(N)=O)cc1	CHO-K1 Ca antag 34, CHO-K1 Ca ag 16, CHRM1 antagonist 39
OC(CNCCNc1ncccc1C(F)(F)F)COc1ccc(F)cc1 (stereo not drawn)	M1 ag 40
Nn1c(SCC(=O)NC2CCCC2)nnc1C(F)(F)F	none
COc1ccc(C(CNc2ncnc3sc(C)c(C)c23)N(C)C)cc1 (stereo not drawn)	CHRM1 antagonist 23
Cc1[nH]c(=S)[nH]c(=O)c1Cc1ccccc1	none
Cc1cc(C(=O)N2CCC2(C)C(=O)NS(=O)(=O)c2ccccc2Cl)nn1C (stereo not drawn)	none
O=C(NC1CCCCC1)C1c2ccccc2OCC(=O)N1CCc1c[nH]c2ccccc12 (stereo not drawn)	none (no result: CHRM1 PAM, M1 ag, CHRM1 antagonist)
CC(C)C[C@H](NC(=O)[C@@H]1Cc2ccccc2CN1)C(=O)Nc1ccc(C(C)C)cc1	none
CCOc1ccc(CNC(=S)NCc2ccc(OCC)cc2)cc1	none
CCCC(=O)N1CCC1(C)C(=O)Nc1ccc2nccnc2c1 (stereo not drawn)	none
CCNC(=O)c1cc2c(c(-c3cccc(-c4cccc(C(=O)N(C)C)c4)c3)n1)[C@H](CCO)N(S(=O)C(C)(C)C)C2 (stereo partly drawn)	none
O=C(CN1CCCC1)N1c2ccccc2Sc2ccc(C(F)(F)F)cc21	CHRM1 antagonist 99
Cc1ccc(NC(=O)Nc2ccc3c(c2)N(C)C(=O)CS3)cc1C	CHO-K1 Ca antag 35.0, CHRM1 antagonist 31.6
CN(C)CCCN(Cc1ccccc1)C(=S)NCc1ccccc1	none
CN(Cc1ccccc1)S(=O)(=O)c1ccc(Cl)c(C(=O)O)c1	none
COc1ccc(CN2C(=O)CS/C2=N/N=C/c2cccs2)cc1	CHO-K1 Ca antag 25
Cc1cc(N2CCCCC2)nc(N2CCCCC2)n1	M1 ag 28
Cc1nc2ccccn2c1-c1csc(NCc2ccco2)n1	none
c1ccc(-c2nn3c(C4CCCCC4)nnc3s2)cc1	CHO-K1 Ca antag 25.5
CCc1ccc(NC(=O)Nc2ccc3c(c2)N(C)C(=O)CS3)cc1	none
CCN1CCN(CC2CC3C=CC2C3)CC1 (stereo not drawn)	none
Cc1cc(C)c(OCC(=O)OCC(=O)NCc2ccco2)c(C)c1	none
CCOC(=O)n1c2ccccc2c(=O)n1CCO	none
CN(C)C(CNC(=O)c1cc(Br)ccc1Cl)c1ccco1 (stereo not drawn)	CHO-K1 Ca ag 17
CCN(Cc1ccccc1)C(=O)CN1C(=O)COc2ccc(S(=O)(=O)N3CCCCCC3)cc21	none
